Reference: PubChem BioAssay AID2283160 (EPA ToxCast)
Results filed as inconclusive are left out. Active and inactive are the calls of the source. The calls were made as follows: active = hit-call score of the fitted dose curve at least 0.9, where 1 is the maximum; inconclusive = response in the unintended direction; inactive = score below 0.9.

biological target: human Fibroblast Growth Factor Receptor 3 (FGFR3), FGFR3 (gene 2261) (UniProt P22607); assay: NVS_ENZ_hFGFR3: NovaScreen (NVS) Enzymatic Assay for human Fibroblast Growth Factor Receptor 3 (FGFR3)
Description: NVS_ENZ_hFGFR3 is a biochemical, single-readout assay that uses extracted gene-proteins in a cell-free assay. Measurements were taken 1 hour after chemical dosing in a 384-well plate.NVS_ENZ_hFGFR3 is one of one assay component(s) measured or calculated from the NVS_ENZ_hFGFR3 assay. It is designed to make measurements of enzyme activity, a form of enzyme reporter, as detected with fluorescence intensity signals by Fluorescence and electrophoretic mobility shift technology.Data from the assay component NVS_ENZ_hFGFR3 was analyzed into 1 assay endpoint. This assay endpoint, NVS_ENZ_hFGFR3, was analyzed in the positive analysis fitting direction relative to DMSO as the negative control and baseline of activity. Using a type of enzyme reporter, loss-of-signal activity can be used to understand changes in the enzymatic activity as they relate to the gene FGFR3. Furthermore, this assay endpoint can be referred to as a primary readout, because this assay has produced multiple assay endpoints where this one serves a enzymatic activity function. To generalize the intended target to other relatable targets, this assay endpoint is annotated to the kinase intended target family, where the subfamily is receptor tyrosine kinase.
Binding assays used specific radioligands (tritiated, iodinated) with non-radioactive competitive displacement ligands in agonist or antagonist protocols (as indicated) and various reference compounds and inhibitors to titrate specific binding to receptors and transporters. Most enzyme assays (CYPs, kinases, phosphatases, proteases, HDACs) used recombinant protein and specific substrates (fluorescence mostly, some colorimetric and radioactive) and inhibitors, followed by a biochemical separation of substrate and product. All assays for the biochemical HTS were initially run in duplicate at a single concentration (10 uM for CYP450 assays and 25 uM for all others). Assay-chemical combinations meeting a pre-defined threshold (e.g., 30% inhibition and other criteria defined below) were then run in singleton concentration-response format with maximum concentration of 20 uM for CYPs and 50 uM for all others. Each assay was run with positive and negative controls, and concurrent controls on every plate. The follow-up (secondary) screen tested active chemical-pairs in concentration series, as well as a few additional assays not tested in the primary screen, some selected negative inactives, and several cases re-run in the concentration series for confirmatory purposes.

human Fibroblast Growth Factor Receptor 3 (FGFR3), FGFR3 (gene 2261), sequence (P22607 whole entry, looked up): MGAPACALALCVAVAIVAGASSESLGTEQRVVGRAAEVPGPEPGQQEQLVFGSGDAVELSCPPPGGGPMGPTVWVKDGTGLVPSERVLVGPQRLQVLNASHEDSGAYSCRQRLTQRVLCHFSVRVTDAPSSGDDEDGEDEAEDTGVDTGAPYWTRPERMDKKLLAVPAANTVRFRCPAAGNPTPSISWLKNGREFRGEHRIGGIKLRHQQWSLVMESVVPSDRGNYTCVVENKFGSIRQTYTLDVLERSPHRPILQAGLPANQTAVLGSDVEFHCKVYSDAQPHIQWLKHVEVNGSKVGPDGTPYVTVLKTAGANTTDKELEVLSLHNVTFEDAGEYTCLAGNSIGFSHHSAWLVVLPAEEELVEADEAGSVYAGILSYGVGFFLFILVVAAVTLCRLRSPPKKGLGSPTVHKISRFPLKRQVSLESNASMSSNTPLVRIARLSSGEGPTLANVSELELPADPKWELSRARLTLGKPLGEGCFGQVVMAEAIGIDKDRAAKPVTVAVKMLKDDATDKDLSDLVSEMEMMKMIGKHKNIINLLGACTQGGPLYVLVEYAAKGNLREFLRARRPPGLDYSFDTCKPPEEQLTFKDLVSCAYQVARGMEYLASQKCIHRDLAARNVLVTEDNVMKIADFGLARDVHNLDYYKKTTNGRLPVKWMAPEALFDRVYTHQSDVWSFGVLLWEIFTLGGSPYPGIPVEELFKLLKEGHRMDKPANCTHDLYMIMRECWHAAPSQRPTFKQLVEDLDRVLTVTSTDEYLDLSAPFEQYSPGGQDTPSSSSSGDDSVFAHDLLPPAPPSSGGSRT

| Compound | AC50 | outcome |
| --- | --- | --- |
| CN(C)[C@@H]1C(=O)C(C(N)=O)=C(O)[C@@]2(O)C(=O)C3=C(O)c4c(O)cccc4[C@@](C)(O)[C@H]3[C@H](O)[C@@H]12 | 14.5 µM (active) | – |
| CN(C)C(=S)SSC(=S)N(C)C | – | inactive |
| CSc1nnc(C(C)(C)C)c(=O)n1N | – | inactive |
| CCCC(=NOCC)C1=C(O)CC(CC(C)SCC)CC1=O (stereo not given) | – | inactive |
| CNC(=O)Oc1ccccc1OC(C)C | – | inactive |
| CCCCN(CC)c1c([N+](=O)[O-])cc(C(F)(F)F)cc1[N+](=O)[O-] | – | inactive |
| COP(=O)(OC)OC=C(Cl)Cl | – | inactive |
| CCCC1COC(Cn2cncn2)(c2ccc(Cl)cc2Cl)O1 (stereo not given) | – | inactive |
| CCCOc1nn(C(=O)NS(=O)(=O)c2ccccc2C(=O)OC)c(=O)n1C | – | inactive |
| COCC(C)N(C(=O)CCl)c1c(C)csc1C (stereo not given) | – | inactive |
| S=C([S-])NCCNC(=S)[S-].[Mn+2] | 40.5 µM (active) | – |
| CC(Oc1cccc(Cl)c1)C(=O)O (stereo not given) | – | inactive |
| CNC(=O)ON=C(SC)C(=O)N(C)C | – | inactive |
| S=C(S)NCCNC(=S)S.[Mn+2].[S-]C([S-])=NCCN=C([S-])[S-].[Zn+2] | 38.2 µM (active) | – |
| CCOc1cc(Oc2ccc(C(F)(F)F)cc2Cl)ccc1[N+](=O)[O-] | – | inactive |
